Assay results published in PubChem BioAssay (Tox21).
Inconclusive results are not listed. Calls of active or inactive are those of the source. Unless noted, the call rests on the fitted dose curve; in most records, active means well fitted curve in the direction sought with a large enough effect in the repeat runs; inconclusive means weak or mixed curves; inactive means no such curve, though single readings can be large; an effect the other way counts as inactive or inconclusive.

How the values were obtained:
[1] = qHTS assay to identify small molecule antagonists of the estrogen receptor alpha (ER-alpha) signaling pathway using the BG1 cell line in the presence of 0.1 nM 17-beta-estradiol - cell viability counter screen (AID 1259241); further: nearly all actives have a fitted effect of over 40% in size
Outline: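 Cells were plated and left 24 hr, compounds in DMSO were pinned in, 17beta-estradiol was added to 0.1 nM final, and after 22 hr CellTiter-Fluor reagent was added for 30 min before fluorescence was read.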

[2] = qHTS assay to identify small molecule antagonists of the androgen receptor (AR) signaling pathway using the MDA cell line in the presence of 0.5 nM R1881 - cell viability counter screen (AID 1259242); further: nearly all actives have a fitted effect of over 45% in size
Outline: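 qHTS format. MDA-kb2 (MMTV-luc, AR/GR responsive) + cpd + 0.5 nM R1881 final, 16 hr 37C/0% CO2 → CellTiter-Fluor 30 min → fluorescence intensity.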

[3] = biological target: Estrogen receptor (Homo sapiens) (UniProt P03372); assay: qHTS assay to identify small molecule antagonists of the estrogen receptor alpha (ER-alpha) signaling pathway using the BG1 cell line in the presence of 0.1 nM 17-beta-estradiol (AID 1259244); further: nearly all actives have a fitted effect of over 50% in size
Outline: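 Reporter is a stably transfected luciferase under four estrogen responsive elements in VM7Luc4E2 cells expressing native full-length ER-alpha; inhibition of 0.1 nM (final) 17beta-estradiol-driven signal over 22 h is read by luminescence.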

[4] = qHTS assay to identify small molecule HDAC inhibitors (AID 1259364);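 further: wild-type HCT-116 cells with endogenous class I/II HDAC activity; top concentration of the series differs between compounds; nearly all actives have a fitted effect of over 45% in size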
Outline: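 Quantitative high-throughput format: overnight-seeded HCT-116 cells got compounds for 2 hr at 37C; HDAC-Glo I/II reagent added, 30 min RT, luminescence measured.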

[5] = qHTS assay to identify small molecule HDAC inhibitors - cell viability counter screen (AID 1259365); further: series mostly up to about 92 µM; nearly all actives have a fitted effect of over 50% in size
Outline: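 Counter screen in wild-type HCT-116 cells: compounds dissolved in DMSO are pin-transferred onto overnight-plated cells and left 2hr at 37C. ATP-based CellTiter-Glo luminescence then measures viable cells.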

[6] = qHTS assay to identify small molecule agonists of the sonic hedgehog signaling (Shh) pathway - cell viability counter screen (AID 1259366); further: nearly all actives have a fitted effect of over 50% in size
Outline: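 Cells are plated at 2,000 per well and left 4hr at 37C, 5% CO2 before compound addition. After 23hr of treatment, CellTiter-Fluor reagent is added for 1hr at 37C and fluorescence is measured.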

[7] = qHTS assay to identify small molecule antagonists of the sonic hedgehog signaling (Shh) pathway - cell viability counter screen (AID 1259367); further: nearly all actives have a fitted effect of over 55% in size
Outline: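 Tox21 library chemicals were tested on a Gli1-Luc NIH/3T3 clone (2,000 cells/well) stimulated by conditioned medium; viability was quantified as fluorescence from CellTiter-Fluor reagent added at 23 hr.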

[8] = qHTS assay to identify small molecule antagonists of the sonic hedgehog signaling (Shh) pathway (AID 1259369; calls by dose curve; further: nearly all actives have a fitted effect of over 45% in size)
Outline: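 Stable Gli1-Luc reporter NIH/3T3 clone; quantitative HTS in stimulated mode with conditioned medium. Luminescence measured after 24hr compound treatment at 37 C.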

[9] = biological target: Estrogen receptor beta (Homo sapiens) (UniProt Q92731); assay: qHTS assay to identify small molecule agonists of the estrogen receptor beta (ER-beta) signaling pathway (AID 1259377; active means well fitted activation curve with a large enough effect in the signal ratio in the repeat runs, not every such curve was filed as active; the % refers to the signal ratio)
Outline: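 Agonist mode cell assay in GripTite HEK293T cells expressing an ER-beta fusion that drives beta-lactamase from an Upstream Activator Sequence; 16 hr compound exposure at 37C, then 2 h LiveBLAzer B/G FRET substrate at room temperature, fluorescence read-out.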

[10] = biological target: Estrogen receptor beta (Homo sapiens) (UniProt Q92731); assay: qHTS assay to identify small molecule antagonists of the estrogen receptor beta (ER-beta) signaling pathway (AID 1259378; active means well fitted inhibition curve with a large enough effect in the signal ratio in the repeat runs, not every such curve was filed as active; the % refers to the signal ratio)
Outline: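 ER-beta-UAS-bla HEK293T cells in 2% charcoal-stripped FBS medium treated with compound plus 1nM final 17-beta-estradiol for 16 hr at 37C. Beta-lactamase reporter read by FRET substrate fluorescence after 2 hours at room temperature.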

[11] = qHTS assay to identify small molecule agonists of the androgen receptor (AR) signaling pathway in the presence of an antagonist - cell viability counter screen (AID 1259379);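 further: MDA-kb2 human breast cancer cells carrying an MMTV luciferase reporter; series mostly up to about 92 µM; nearly all actives have a fitted effect of over 25% in size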
Outline: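 Nilutamide-containing (3.0uM final) MDA-kb2 cultures, 3,000 cells/well, were treated with compounds across 15 concentrations. After 16 hr at 37C with no CO2, cell viability was determined by CellTiter-Fluor fluorescence in the luciferase assay wells.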

[12] = qHTS assay to identify small molecule agonists of the estrogen receptor beta (ER-beta) signaling pathway - cell viability counter screen (AID 1259380); further: nearly all actives have a fitted effect of over 30% in size
Outline: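 Steps: plate ER-beta-UAS-bla HEK293T cells, rest 6 hr; add compounds in DMSO; incubate 16 hr at 37C, 5% CO2; add FRET substrate 2 hr; add CellTiter-Glo, wait 30 min at room temperature; read luminescence.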

[13] = qHTS assay to identify small molecule antagonists of the estrogen receptor beta (ER-beta) signaling pathway - cell viability counter screen (AID 1259382); further: series mostly up to about 92 µM; nearly all actives have a fitted effect of over 55% in size
Outline: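 Viability is scored by CellTiter-Glo luminescence (30 min, room temperature) in ER-beta-UAS-bla HEK293T wells already read for reporter fluorescence. Compound exposure lasts 16 hr at 37C alongside 1nM 17-beta-estradiol in charcoal-stripped serum medium.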

[14] = biological target: Estrogen receptor (Homo sapiens) (UniProt P03372); assay: qHTS assay to identify small molecule agonists of the estrogen receptor alpha (ER-alpha) signaling pathway in the presence of an antagonist (AID 1259383; calls by dose curve; further: top concentration of the series differs between compounds; nearly all actives have a fitted effect of over 15% in size)
Outline: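 Readout was ERE-driven luciferase luminescence in VM7Luc4E2 cells, which express full-length ER-alpha endogenously. Compounds were tested at 15 concentrations for 22hr alongside 10.0nM ICI-182,780 (final concentration).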

[15] = qHTS assay to identify small molecule agonists or antagonists of the thyroid stimulating hormone receptor (TSHR) signaling pathway - wild type cell line counter screen (AID 1259384; calls by dose curve)
Outline: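 Wild-type Hek293 cells, 800/well, 18 h at 37C, then compound with Ro20-1724 for 30 min RT. cAMP by HTRF (cAMP-d2/anti-cAMP cryptate), 1 h RT, fluorescence read. 15 concentrations, triplicates.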

[16] = qHTS assay to identify small molecule agonists of the sonic hedgehog signaling (Shh) pathway (AID 1259368; calls by dose curve;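 further: NIH/3T3-derived 3T3Gli1-Luc cells carrying a stable Gli1-driven firefly luciferase reporter; series mostly up to about 92 µM; nearly all actives have a fitted effect of over 15% in size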)
Outline: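 Quantitative high-throughput format using a Gli1-driven firefly luciferase reporter line derived from NIH/3T3 cells. After a 24 hr compound treatment at 37 C and 5% CO2, luminescence reported Gli1 response element activity.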

[17] = biological target: Androgen receptor (Homo sapiens) (UniProt P10275); assay: qHTS assay to identify small molecule agonists of the androgen receptor (AR) signaling pathway in the presence of an antagonist (AID 1259381; calls by dose curve; further: nearly all actives have a fitted effect of over 15% in size)
Outline: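 Reporter-gene luminescence from MDA-kb2 cells exposed 16hr at 37C (0% CO2) to 15-point compound titrations with 3.0uM final nilutamide as AR antagonist.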

[18] = biological target: Thyrotropin receptor (Homo sapiens) (UniProt P16473); assay: qHTS assay to identify small molecule antagonists of the thyroid stimulating hormone receptor (TSHR) signaling pathway (AID 1259385; calls by dose curve; further: nearly all actives have a fitted effect of over 20% in size)
Outline: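 TSHR-HEK293 cells (800/well) plated 18 h, then compounds with Ro20-1724 and TSH at 1.5 ng/mL final, 30 min at room temperature. cAMP quantified by HTRF (cAMP-d2/anti-cAMP-cryptate, 1 h); 15 concentrations in triplicate.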

[19] = qHTS assay to identify small molecule phospholipidosis (PLD) inducers (AID 1259344; active means well fitted curve in the direction sought with a large enough effect; an effect the other way counts as inactive or inconclusive)
Outline: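 Image-based: LipidTOX Red pit count/intensity per well and per cell; HepG2, 24 h compound at 37 C, PFA fixation, Hoechst counterstain.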

Measured: Potency

Sequence of Estrogen receptor beta (Homo sapiens) (Q92731 whole entry, looked up, the tested form may be a part): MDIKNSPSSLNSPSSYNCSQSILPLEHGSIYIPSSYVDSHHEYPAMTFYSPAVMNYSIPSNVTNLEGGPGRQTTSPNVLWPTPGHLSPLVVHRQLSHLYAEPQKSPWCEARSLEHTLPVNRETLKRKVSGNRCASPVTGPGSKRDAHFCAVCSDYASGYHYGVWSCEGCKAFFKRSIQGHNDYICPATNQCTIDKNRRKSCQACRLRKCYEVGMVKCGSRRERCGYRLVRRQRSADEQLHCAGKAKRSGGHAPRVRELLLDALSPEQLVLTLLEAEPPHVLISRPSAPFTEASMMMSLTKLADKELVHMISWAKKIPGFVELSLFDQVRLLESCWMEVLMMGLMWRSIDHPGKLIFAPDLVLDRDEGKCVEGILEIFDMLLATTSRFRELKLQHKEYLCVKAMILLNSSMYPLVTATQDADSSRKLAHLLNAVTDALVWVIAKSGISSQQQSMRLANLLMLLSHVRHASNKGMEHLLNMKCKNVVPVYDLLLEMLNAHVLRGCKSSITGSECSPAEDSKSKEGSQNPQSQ
Sequence of Estrogen receptor (Homo sapiens) (P03372 whole entry, looked up): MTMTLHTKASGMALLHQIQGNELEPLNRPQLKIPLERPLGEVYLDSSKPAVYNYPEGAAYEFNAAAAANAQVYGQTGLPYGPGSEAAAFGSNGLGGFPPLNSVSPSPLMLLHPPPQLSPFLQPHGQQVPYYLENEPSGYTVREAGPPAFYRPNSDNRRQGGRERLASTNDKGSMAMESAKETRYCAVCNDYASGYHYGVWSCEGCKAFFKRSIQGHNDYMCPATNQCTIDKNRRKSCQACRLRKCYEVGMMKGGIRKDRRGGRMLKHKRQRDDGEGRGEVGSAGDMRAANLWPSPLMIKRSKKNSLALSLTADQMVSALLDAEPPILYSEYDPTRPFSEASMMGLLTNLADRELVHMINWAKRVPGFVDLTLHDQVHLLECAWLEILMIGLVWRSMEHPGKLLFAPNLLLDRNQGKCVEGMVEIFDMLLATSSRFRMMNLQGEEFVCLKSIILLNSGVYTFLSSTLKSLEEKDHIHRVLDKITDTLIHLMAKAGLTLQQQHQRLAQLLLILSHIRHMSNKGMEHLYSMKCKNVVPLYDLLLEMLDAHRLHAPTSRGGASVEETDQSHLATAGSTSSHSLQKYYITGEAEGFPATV
Sequence of Thyrotropin receptor (Homo sapiens) (P16473 whole entry, looked up): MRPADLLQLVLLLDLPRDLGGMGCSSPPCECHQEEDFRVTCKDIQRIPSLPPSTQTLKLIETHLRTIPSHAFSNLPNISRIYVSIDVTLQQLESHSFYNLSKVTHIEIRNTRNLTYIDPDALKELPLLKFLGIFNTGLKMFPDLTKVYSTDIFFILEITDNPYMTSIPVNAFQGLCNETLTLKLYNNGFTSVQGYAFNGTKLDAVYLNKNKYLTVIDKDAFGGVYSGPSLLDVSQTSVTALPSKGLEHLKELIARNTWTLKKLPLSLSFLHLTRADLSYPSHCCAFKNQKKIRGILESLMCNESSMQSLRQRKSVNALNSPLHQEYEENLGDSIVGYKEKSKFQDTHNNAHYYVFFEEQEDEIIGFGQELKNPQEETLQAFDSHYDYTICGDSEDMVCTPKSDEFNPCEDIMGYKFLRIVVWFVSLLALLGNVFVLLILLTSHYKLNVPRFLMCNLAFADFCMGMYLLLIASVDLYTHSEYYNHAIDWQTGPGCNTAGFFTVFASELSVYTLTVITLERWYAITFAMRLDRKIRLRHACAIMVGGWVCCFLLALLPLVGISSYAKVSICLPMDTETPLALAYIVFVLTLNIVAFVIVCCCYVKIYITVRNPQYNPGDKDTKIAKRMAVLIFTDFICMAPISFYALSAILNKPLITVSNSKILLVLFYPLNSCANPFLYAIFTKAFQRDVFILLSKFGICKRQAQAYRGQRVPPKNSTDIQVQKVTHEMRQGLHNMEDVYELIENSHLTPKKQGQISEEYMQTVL
Sequence of Androgen receptor (Homo sapiens) (P10275 whole entry, looked up): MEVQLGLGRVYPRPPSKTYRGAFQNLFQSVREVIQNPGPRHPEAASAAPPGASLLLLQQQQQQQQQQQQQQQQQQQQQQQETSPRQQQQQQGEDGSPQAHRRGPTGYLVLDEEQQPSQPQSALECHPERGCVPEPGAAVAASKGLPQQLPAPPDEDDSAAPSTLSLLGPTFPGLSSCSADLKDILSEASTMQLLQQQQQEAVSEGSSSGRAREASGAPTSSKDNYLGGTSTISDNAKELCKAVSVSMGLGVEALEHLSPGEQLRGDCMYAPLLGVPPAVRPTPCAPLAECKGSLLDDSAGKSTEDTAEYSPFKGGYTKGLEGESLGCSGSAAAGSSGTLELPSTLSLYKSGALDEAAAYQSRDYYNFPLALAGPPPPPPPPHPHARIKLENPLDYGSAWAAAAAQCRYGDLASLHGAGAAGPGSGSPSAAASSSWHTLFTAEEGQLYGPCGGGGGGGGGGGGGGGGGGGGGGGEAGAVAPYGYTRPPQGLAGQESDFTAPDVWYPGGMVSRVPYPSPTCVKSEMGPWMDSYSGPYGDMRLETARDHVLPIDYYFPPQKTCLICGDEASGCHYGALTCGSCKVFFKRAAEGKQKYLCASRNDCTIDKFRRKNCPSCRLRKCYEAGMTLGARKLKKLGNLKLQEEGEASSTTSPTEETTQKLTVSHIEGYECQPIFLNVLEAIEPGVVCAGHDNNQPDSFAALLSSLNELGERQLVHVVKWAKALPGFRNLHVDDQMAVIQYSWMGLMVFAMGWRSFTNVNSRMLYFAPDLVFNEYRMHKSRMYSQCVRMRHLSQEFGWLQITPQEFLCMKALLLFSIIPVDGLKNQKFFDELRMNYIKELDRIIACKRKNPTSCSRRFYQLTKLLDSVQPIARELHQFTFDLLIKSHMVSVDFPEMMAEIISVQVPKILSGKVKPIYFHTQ

C=CCOC(=O)COCCC(C)C
not listed: [16] | [17] | [18] | [19]
inactive: all other assays above

Nc1c(Cl)cc(Cl)cc1[N+](=O)[O-]
not listed: [8] | [18] | [19]
inactive: all other assays above

OCC(CO)n1cnc(-c2ccc(F)cc2)c1-c1ccnc(Oc2ccccc2)n1
not listed: [7] | [8] | [15] | [16] | [17] | [18] | [19]
inactive: all other assays above

CC(C)(O)CCc1ccccc1
not listed: [14] | [17] | [18] | [19]
inactive: all other assays above

CC(=O)NNC(C)=O
not listed: [9] | [10] | [16] | [17] | [19]
inactive: all other assays above

O=C(CCS)OCC(COC(=O)CCS)(COC(=O)CCS)COC(=O)CCS
not listed: [11] | [12] | [16] | [17] | [19]
inactive: all other assays above

O=C(NS(=O)(=O)/C=C/c1ccccc1)c1ccc(F)cc1Cl
not listed: [10] | [17] | [19]
inactive: all other assays above

CCO[Si](C)(CCCOCC1CO1)OCC (stereo unspecified)
not listed: [8] | [10] | [17] | [19]
inactive: all other assays above

CCCCOC(=O)CCCCC(=O)OCCCC
not listed: [3] | [14] | [17] | [19]
inactive: all other assays above

COC(C)(C)OC
not listed: [5] | [9] | [10] | [12] | [16] | [17] | [19]
inactive: all other assays above

CSSc1ccoc1C
not listed: [3] | [11] | [14] | [17] | [19]
inactive: all other assays above

Cc1ccc(Cl)cc1N
not listed: [3] | [14] | [17] | [19]
inactive: all other assays above

Nc1ccn([C@H]2CS[C@@H](CO)O2)c(=O)n1
not listed: [3] | [6] | [11] | [14] | [17] | [18]
inactive: all other assays above
